We go through eight molecules from PubChem BioAssay (Tox21).

Molecules are shown by their SMILES. Several values for one entry are separate records, joined by “and”; a condition that tells them apart may be missing. Identical values can stand only once. Results filed as inconclusive are left out. The source holds several records for some structures; these can differ, active in one and inactive in another. Activity calls are given as the source filed them. Unless noted, calls come from the whole dose curve; as a rule, active = well fitted curve in the direction sought with a large enough effect in the repeat runs; inconclusive = weak or mixed curves; inactive = no such curve, though single readings can be large; an effect the other way counts as inactive or inconclusive.

Test [1] in a line: A CellTox Green Cytotoxicity Assay to monitor cytotoxicity in HEK293 cells - 32 hour (AID 1224881). Note: nearly all actives have a fitted effect of over 40% in size. The method in brief: (§1)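 Seeding of HEK293 cells together with cytotoxicity dye preceded a 5 h incubation at 37 C/5% CO2. Test compounds in DMSO were then added and fluorescence monitored across 40 h.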
Test [2] is described as follows: A CellTox Green Cytotoxicity Assay to monitor cytotoxicity in HepG2 cells - 0 hour (AID 1224882). Note: nearly all actives have a fitted effect of over 35% in size. In short, it runs like this: (§2)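 Nonlytic assay: viable cells exclude the dye, so fluorescence scales with cell death. HepG2 at 600 cells/well, compounds added after 5 h, signal read across 40 h.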
A short description of test [3]: A CellTox Green Cytotoxicity Assay to monitor cytotoxicity in HepG2 cells - 32 hour (AID 1224883). Note: nearly all actives have a fitted effect of over 50% in size. Note: potency is the fitted concentration of half-maximal effect. The method in brief:
as §2

Test [4] in a line: A CellTox Green Cytotoxicity Assay to monitor cytotoxicity in HEK293 cells - 8 hour (AID 1224884). Note: nearly all actives have a fitted effect of over 35% in size. In short, it runs like this: as §1
Test [5] can be described thus: qHTS RealTime-Glo MT Cell Viability Assay in HepG2 cells - 16 hour (AID 1224885). Note: nearly all actives have a fitted effect of over 50% in size. In short, it runs like this:
(§3)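 Luminescence read-out: viable HepG2 cells reduce a prosubstrate to a NanoLuc substrate, giving a signal proportional to live cell number. Reads taken at 0, 8, 16, 24, 32 and 40 h of compound exposure at 37 C.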
On the technique in general: In qHTS, concentration-response curves come from the screen itself.

A short description of test [6]: qHTS RealTime-Glo MT Cell Viability Assay in HEK293 cells - 24 hour (AID 1224886). Note: top concentration of the series differs between compounds; nearly all actives have a fitted effect of over 50% in size. In short, it runs like this:
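Nonlytic real-time viability readout: viable cells convert prosubstrate to NanoLuc substrate, giving luminescence proportional to live cell number. HEK293, 600 cells/well, compound added after 5 h, continuous culture at 37 C.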

The nature of test [7]: qHTS RealTime-Glo MT Cell Viability Assay in HEK293 cells - 8 hour (AID 1224887). Note: top concentration of the series differs between compounds; nearly all actives have a fitted effect of over 50% in size. In short, it runs like this: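 Tox21 screen in HEK293 using RealTime-Glo MT chemistry, with cells and reagent co-dispensed. Luminescence proportional to viable cell number was captured at intervals during 40 h compound exposure at 37 C.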
A short description of test [8]: A CellTox Green Cytotoxicity Assay to monitor cytotoxicity in HEK293 cells - 16 hour (AID 1224888). Note: nearly all actives have a fitted effect of over 35% in size. The method in brief:
as §1

Test [9] in a line: qHTS RealTime-Glo MT Cell Viability Assay in HepG2 cells - 0 hour (AID 1224889). Note: nearly all actives have a fitted effect of over 50% in size. The method in brief: as §3
A short description of test [10]: A CellTox Green Cytotoxicity Assay to monitor cytotoxicity in HepG2 cells - 8 hour (AID 1224890). Note: nearly all actives have a fitted effect of over 45% in size. In short, it runs like this:
as §2

The nature of test [11]: qHTS assay to identify small molecule antagonists of the estrogen receptor alpha (ER-alpha) signaling pathway using the BG1 cell line in the presence of 0.1 nM 17-beta-estradiol - cell viability counter screen (AID 1259241). Note: nearly all actives have a fitted effect of over 40% in size. The method in brief: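 Cells were plated and left 24 hr, compounds in DMSO were pinned in, 17beta-estradiol was added to 0.1 nM final, and after 22 hr CellTiter-Fluor reagent was added for 30 min before fluorescence was read.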

A short description of test [12]: qHTS assay to identify small molecule antagonists of the androgen receptor (AR) signaling pathway using the MDA cell line in the presence of 0.5 nM R1881 - cell viability counter screen (AID 1259242). Note: nearly all actives have a fitted effect of over 45% in size. In short, it runs like this:
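R1881 at 0.5 nM final stimulated MDA-kb2 cells during 16 hr compound treatment at 37C. Cytotoxicity read: CellTiter-Fluor fluorescence after 30 min.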

Test [13] is described as follows: qHTS assay to identify small molecule phospholipidosis (PLD) inducers (AID 1259344; active = well fitted curve in the direction sought with a large enough effect; an effect the other way counts as inactive or inconclusive). In short, it runs like this: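 HepG2 cells, 900/well, treated with compound plus LipidTOX Red for 24 h at 37 C; amiodarone positive and DMSO negative controls. Fixed with paraformaldehyde/Hoechst, then high-content imaging scored LipidTOX pit count and integrated intensity per well and per cell.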

Test [14] is described as follows: qHTS assay to identify small molecule HDAC inhibitors (AID 1259364).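 Note: wild-type HCT-116 cells with endogenous class I/II HDAC activity; top concentration of the series differs between compounds; nearly all actives have a fitted effect of over 45% in size.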 In short, it runs like this: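 Relative class I and II HDAC activity is taken from the luminogenic signal in HCT-116 cells, with compound exposure 2 hr and reagent development 30 min at room temperature.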
Test [15] is described as follows: qHTS assay to identify small molecule HDAC inhibitors - cell viability counter screen (AID 1259365). The method in brief: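 Counter screen in wild-type HCT-116 cells: compounds dissolved in DMSO are pin-transferred onto overnight-plated cells and left 2hr at 37C. ATP-based CellTiter-Glo luminescence then measures viable cells.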
Test [16] in a line: qHTS assay to identify small molecule antagonists of the sonic hedgehog signaling (Shh) pathway - cell viability counter screen (AID 1259367). Note: nearly all actives have a fitted effect of over 55% in size. In short, it runs like this: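 NIH/3T3-derived Gli1-Luc reporter cells, 2,000/well, plated 4 hr before compound addition, then stimulated with conditioned medium for 24 hr at 37C. Viability measured in the same wells by CellTiter-Fluor fluorescence, reagent added at 23 hr for 1 hr.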

Test [17] can be described thus: qHTS assay to identify small molecule agonists of the sonic hedgehog signaling (Shh) pathway (AID 1259368; calls by dose curve;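 note: NIH/3T3-derived 3T3Gli1-Luc cells carrying a stable Gli1-driven firefly luciferase reporter; series mostly up to about 92 µM; nearly all actives have a fitted effect of over 15% in size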). The method in brief:
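Mouse fibroblast (NIH/3T3) reporter cells with stably integrated Gli1-Luc were treated 24 hr with compound; firefly luciferase luminescence served as the read-out.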

Test [18] has as its target Estrogen receptor (Homo sapiens) (UniProt P03372). As to the kind of experiment: qHTS assay to identify small molecule antagonists of the estrogen receptor alpha (ER-alpha) signaling pathway using the BG1 cell line in the presence of 0.1 nM 17-beta-estradiol (AID 1259244). Note: nearly all actives have a fitted effect of over 50% in size. The method in brief:
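VM7Luc4E2; 4xERE-luciferase; 0.1 nM E2 final; 22 h co-incubation, 37C; ONE-Glo luminescence after 30 min at room temperature.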

Test [19] can be described thus: qHTS assay to identify small molecule agonists of the sonic hedgehog signaling (Shh) pathway - cell viability counter screen (AID 1259366). Note: nearly all actives have a fitted effect of over 50% in size. In short, it runs like this:
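Cells are plated at 2,000 per well and left 4hr at 37C, 5% CO2 before compound addition. After 23hr of treatment, CellTiter-Fluor reagent is added for 1hr at 37C and fluorescence is measured.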

Test [20] addresses Androgen receptor (Homo sapiens) (UniProt P10275). As to the kind of experiment: qHTS assay to identify small molecule antagonists of the androgen receptor (AR) signaling pathway using the MDA cell line in the presence of 0.5 nM R1881 (AID 1259243). Note: nearly all actives have a fitted effect of over 50% in size. The method in brief:
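We exposed MDA-kb2 cells to compounds under 0.5 nM R1881 stimulation for 16 hr at 37C and quantified MMTV-driven luciferase by luminescence.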

Sequence of Estrogen receptor (Homo sapiens) (P03372 whole entry, looked up): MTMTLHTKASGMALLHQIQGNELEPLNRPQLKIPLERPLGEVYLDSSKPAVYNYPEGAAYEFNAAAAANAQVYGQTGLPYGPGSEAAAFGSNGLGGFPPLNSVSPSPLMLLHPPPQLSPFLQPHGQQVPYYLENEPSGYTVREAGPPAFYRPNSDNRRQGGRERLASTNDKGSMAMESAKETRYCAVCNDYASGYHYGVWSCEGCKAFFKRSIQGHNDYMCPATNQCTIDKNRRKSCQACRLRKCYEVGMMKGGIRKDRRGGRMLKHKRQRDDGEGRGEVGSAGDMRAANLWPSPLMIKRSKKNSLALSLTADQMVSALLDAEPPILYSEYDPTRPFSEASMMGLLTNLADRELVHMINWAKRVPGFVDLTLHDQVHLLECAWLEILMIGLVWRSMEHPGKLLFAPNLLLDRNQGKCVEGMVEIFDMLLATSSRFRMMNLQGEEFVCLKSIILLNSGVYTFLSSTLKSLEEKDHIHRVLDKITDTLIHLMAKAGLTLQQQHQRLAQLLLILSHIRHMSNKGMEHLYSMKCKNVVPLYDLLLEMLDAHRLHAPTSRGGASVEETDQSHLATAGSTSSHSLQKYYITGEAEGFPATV
Sequence of Androgen receptor (Homo sapiens) (P10275 whole entry, looked up): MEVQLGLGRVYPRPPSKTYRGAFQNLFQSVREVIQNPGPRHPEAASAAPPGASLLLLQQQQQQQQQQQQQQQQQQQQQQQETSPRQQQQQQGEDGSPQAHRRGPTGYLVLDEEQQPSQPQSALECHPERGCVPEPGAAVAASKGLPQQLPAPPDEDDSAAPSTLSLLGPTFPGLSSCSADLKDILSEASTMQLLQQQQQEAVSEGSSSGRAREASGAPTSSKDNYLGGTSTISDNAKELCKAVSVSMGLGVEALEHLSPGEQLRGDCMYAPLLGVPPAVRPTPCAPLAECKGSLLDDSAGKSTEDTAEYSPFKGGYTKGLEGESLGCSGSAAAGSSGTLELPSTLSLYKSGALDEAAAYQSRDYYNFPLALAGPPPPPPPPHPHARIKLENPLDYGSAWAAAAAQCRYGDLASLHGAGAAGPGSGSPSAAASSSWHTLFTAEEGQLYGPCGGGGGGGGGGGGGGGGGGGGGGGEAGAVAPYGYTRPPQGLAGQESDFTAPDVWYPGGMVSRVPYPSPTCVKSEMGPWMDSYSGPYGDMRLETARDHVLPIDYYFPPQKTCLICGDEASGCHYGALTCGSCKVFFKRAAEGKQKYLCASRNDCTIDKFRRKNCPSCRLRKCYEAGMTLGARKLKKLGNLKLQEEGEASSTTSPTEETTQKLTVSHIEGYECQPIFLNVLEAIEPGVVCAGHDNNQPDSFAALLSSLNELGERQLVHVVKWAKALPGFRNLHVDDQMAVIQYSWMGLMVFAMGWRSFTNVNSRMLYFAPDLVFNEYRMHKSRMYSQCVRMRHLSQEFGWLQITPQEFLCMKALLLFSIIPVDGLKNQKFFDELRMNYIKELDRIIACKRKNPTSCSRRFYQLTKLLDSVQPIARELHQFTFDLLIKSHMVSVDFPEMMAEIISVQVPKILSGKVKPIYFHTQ

Turning to `C=CCCCCCCCCC(=O)O`, the Potency result in [1], in test [3], in test [5], in test [6], in test [7] and in test [8] was “inactive” in each case. In addition, the Potency result in test [9], in test [11], in test [12], in test [14] and in test [16] was “inactive” each time. Moreover, the outcome in test [2], in test [4], in test [10], in test [13], in [15] and in test [17] was inactive.

`CCc1ccccc1CC`: the Potency entry in [1], in test [3], in test [5], in test [7], in test [8] and in test [9] was “inactive” throughout. Moreover, the Potency entry in test [11], in test [12], in test [18], in test [14], in [19] and in test [16] was “inactive” each time. Further, the result in test [2], in test [4], in test [10], in [15] and in test [17] was inactive.

With `CCCCC(C=O)CC` (stereo not given), the Potency entry in test [1], in test [5], in [6], in [7], in test [8] and in test [9] was “inactive” throughout. In addition, the Potency result in test [11], in [12], in test [18], in [14] and in [16] was “inactive” in each case. For the same molecule, the molecule was called inactive in [2], in [4], in [10], in test [15] and in test [17]. Besides, in test [3], the Potency result was “inactive and 14.6 µM (active)”.

In the case of `O=C(O)/C=C/C(=O)O`, the Potency result in test [1], in test [3], in [5], in [6], in test [7] and in [8] was “inactive” in each case. Also, the Potency result in test [9], in test [14] and in test [16] was “inactive” each time. The molecule was called inactive in test [2], in test [4], in test [10], in test [15] and in test [17].

For `NCCNCCN`, the Potency entry in test [1], in [3], in [5], in [6], in [7] and in test [8] was “inactive” each time. The Potency result in test [9], in test [11], in test [12], in [14], in test [19] and in test [16] was “inactive” each time. For the same molecule, the molecule was called inactive in test [2], in test [4], in test [10], in test [13], in test [15] and in [17].

Consider `O=S(=O)(O)c1ccccc1`, for which the Potency entry in test [1], in test [3], in test [5], in test [6], in test [7] and in test [8] was “inactive” in each case. The Potency entry in test [9], in [11], in test [12], in test [14] and in test [16] was “inactive” in each case. Also, the call in test [2], in [4], in [10], in [15] and in test [17] was inactive.

Turning to `Cc1ccc([N+](=O)[O-])cc1S(=O)(=O)O`, the Potency result in test [1], in test [3], in test [5], in [6], in test [7] and in test [8] was “inactive” in each case. Besides, the Potency entry in test [9], in test [11], in test [12], in test [20], in [18] and in test [19] was “inactive” each time. In [16], the Potency result is “inactive”. Further, the result in test [2], in [4], in test [10], in test [15] and in test [17] was inactive.

For the molecule `O=C(O)c1ccccc1C(=O)O`, the Potency entry in test [1], in test [3], in test [5], in [6], in [7] and in [8] was “inactive” each time. Further, the Potency result in test [9], in [11], in [12], in test [18], in test [14] and in test [19] was “inactive” each time. For the same molecule, the Potency entry in [16] is “inactive”. Moreover, the molecule was called inactive in test [2], in test [4], in test [10], in test [15] and in [17].
